The list is not random: actives were taken first. Their share in the collection is about 12%.
USP10 inh: human USP10 deubiquitinase inhibition; purified USP10, Ub-rhodamine fluorescence, 60 min; Q14694; inhibition, % at 20 µM; 1.1% of 47,000 active
USP7 inh: human USP7 deubiquitinase inhibition | inhibition, % at 20 µM | purified USP7, Ub-rhodamine cleavage fluorescence | 0.3% of 47,000 active | Q93009
USP8 block: blocks human USP8 ubiquitin-rhodamine cleavage | P40818 | purified USP8, Ub-rhodamine cleavage fluorescence, 30 min | inhibition, % at 20 µM | 4.2% of 47,000 active
USP30 inh: inhibitors of human USP30 deubiquitinase | inhibition, % at 25 µM | purified USP30, Ub-rhodamine cleavage fluorescence | Q70CQ3 | AID 1645860 | 5.3% of 47,000 active
UCHL1 block: inhibitors of human UCHL1 deubiquitinase; P09936; purified UCHL1, Ub-rhodamine cleavage fluorescence; inhibition, % at 20 µM; 0.2% of 47,000 active
USP17 inh: blocks human USP17 ubiquitin-rhodamine cleavage | A8MUK1 | purified USP17, Ub-rhodamine cleavage fluorescence, 3 h | inhibition, % at 50 µM | 6.5% of 47,000 active
Numbers stand for hits; – = inactive; · = not tested or not shown. Cut-off read from the data, not from the text of the source: active = inhibition above about 30%; inactive = the rest.

SMILES	USP10 inh	USP7 inh	USP8 block	USP30 inh	UCHL1 block	USP17 inh
CNC(=O)c1sc2ccccc2c1C1CCN(CC(N)=O)C1 (centres undefined)	–	–	–	–	–	–
Cc1c(Cl)cccc1NC(=O)CSc1nc2cn(C)nc2c(=O)n1CC1CC1	–	–	43	–	–	–
O=C1CC(c2ccco2)Cc2nc(N3CCc4ccccc4C3)ncc21 (centres undefined)	–	–	–	·	–	44
O=C(COc1ccccc1Cc1ccccc1)NCC1(N2CCCCC2)CCCCC1	–	–	–	–	–	–
Cc1c(-c2ccccc2)c(=O)oc2cc(OC(=O)c3cccs3)ccc12	–	–	–	–	–	–
CC(C)N1CCC2(CC1)Nc1ccccc1C(=O)N2Cc1ccccc1	–	–	–	–	–	–
CN(C(=O)c1ccc(C(=O)c2ccccc2)cc1)c1nnc(C23CC4CC(CC(C4)C2)C3)s1	–	–	–	32.8	–	–
Cc1cc(N2CCN(c3ncccn3)CC2)nc2ccc(NC(=O)c3ccncc3)cc12	–	–	–	–	–	71.5
CCOc1ccc2nc(NC(=O)CSc3nnc(C(CC)N(C)C)n3Cc3ccccc3)sc2c1 (centres undefined)	–	–	–	–	–	–
COc1cc(NC(=O)Nc2nccn(-c3ccccc3)c2=O)cc(OC)c1	–	–	–	–	–	–
COc1ccc(C(CC(=O)N2CCN(c3ccccc3)CC2)n2cccc2)cc1 (centres undefined)	–	–	–	–	–	–
Cc1noc(-c2cc(=O)n(CC(=O)Nc3ccccc3C)c3ccccc23)n1	–	–	–	–	–	45
COc1ccc(C(=O)Nc2cccc(S(=O)(=O)NC3=NCCCCC3)c2)cc1	–	–	–	–	–	–
COc1cccc(NC(=O)CSc2nnc(-c3cc4cccc(OC)c4o3)n2C)c1	–	–	–	50	–	60
CC(C)CC(=O)N1CCc2nc(C(=O)Nc3ccccc3)sc2CC1	–	–	–	–	–	–
COc1cc(OC)c2c(c1)C(=O)C1=C(COC(C)(O)C1)C2=O (centres undefined)	–	–	68	–	–	82
CN(C(=O)COc1ccccc1-c1nnc(-c2ccccc2)o1)c1ccccc1	–	–	–	–	–	–
CN(Cc1ccccc1)S(=O)(=O)c1ccc2c(c1)OCC(C(=O)N1CCCC1)O2 (centres undefined)	–	–	–	–	–	–
COc1ccc(NS(=O)(=O)c2cccc(NC(=O)CC(=O)c3ccc([N+](=O)[O-])cc3)c2)cc1	46	–	–	·	–	76
CC(C)NC(=O)COc1ccccc1-c1nnc(-c2ccccc2)o1	–	–	–	50	–	–
O=C(Nc1ccc(-n2nnc(C(=O)N3CCCC3)n2)cc1)c1ccco1	–	–	–	–	–	–
NS(=O)(=O)c1ccc(NC(=O)Cn2cnc3cc([N+](=O)[O-])ccc3c2=O)cc1	–	–	55	–	–	59
Cc1nc2c(c(=O)c3ccccc3n2C)c(=O)n1Cc1ccco1	–	–	–	–	–	–
O=C(Cn1c(=O)[nH]c2ccccc2c1=O)NC1CCCC1	–	–	–	–	–	–
Cn1cc2c(n1)c(=O)n(Cc1ccc(F)cc1)c(=O)n2CC(=O)NCc1ccco1	–	–	–	–	–	–
SMILES	USP10 inh	USP7 inh	USP8 block	USP30 inh	UCHL1 block	USP17 inh
CCCn1c(SCC(=O)Nc2cc(S(=O)(=O)N(CC)c3ccccc3)ccc2Cl)nc2ccccc2c1=O	–	–	–	–	–	–
CC(=O)Nc1ccc2nc(N3CCC(C(=O)N4CCN(C)CC4)CC3)cc(C)c2c1	–	–	31.3	–	–	–
Cn1c2ccccc2c(=O)c2c(=O)n(Cc3ccccc3)c(-c3ccccc3F)nc21	–	–	–	–	–	65.9
COCCCn1c(C(=O)NCCCN2CCCC2=O)cc2c(=O)n3ccccc3nc21	–	–	–	–	–	–
COc1cc(Cl)c(NC(=O)C2Cc3ccccc3N2C(=O)c2ccccc2)c(OC)c1 (centres undefined)	35.6	–	–	–	–	–
O=C(c1ccc2c(c1)N(Cc1ccc(F)cc1)C(=O)c1ccccc1S2=O)N1CCN(c2ccccn2)CC1 (centres undefined)	–	–	–	40	–	–
COc1ccc(-c2cc3c(=O)n(CC(=O)Nc4ccc(Cl)cc4)ccn3n2)cc1	–	–	–	–	–	–
COc1ccc(/C=C/C(=O)Nc2nc3n(n2)C(c2ccccc2)CC(=O)N3)cc1OC (centres undefined)	–	–	79	–	–	–
Cn1nc(C2CCN(Cc3cccc4cccnc34)CC2)c2nccnc21	–	–	–	–	–	–
Cc1cc2nc(Oc3cccc(C(F)(F)F)c3)c3ccccc3n2n1	–	–	–	49	–	35
O=C(COC(=O)c1ccc2c(c1)S(=O)(=O)N=C1CCCCCN12)NCCc1ccc(F)cc1	–	–	–	–	–	·
Cn1cc2nc(SCC(=O)NCc3ccccc3Cl)n(CC3CC3)c(=O)c2n1	–	–	42	32	–	–
O=C(Nc1cc(CCC2CCNCC2)ccn1)c1ccccn1	–	–	–	–	–	–
COc1cccc(C2CC(=O)Nc3ccsc32)c1OCc1ccccc1 (centres undefined)	–	–	–	41	–	–
CC(C)N1Cc2cc(C(=O)N3CCN(c4ccc(F)cc4)CC3)sc2C1	–	–	–	–	–	–
COc1cccc(C(=O)NCCSc2ccc(Cl)cc2)c1	–	–	–	–	–	35
Cc1ccc(-c2cc(C(=O)Nc3ccccc3Cl)[nH]n2)c(O)c1C	–	–	33	–	–	–
COc1ccc(-n2ncc(C(=O)N3CCN(c4cc(C)ccc4C)CC3)c2C2CCNCC2)cc1	–	–	–	30	–	–
CC(C)(C(=O)N1C[C@H]2CC(Oc3ccccc3)C[C@H]2C1)n1cncn1 (some centres undefined)	–	–	–	–	–	–
O=C1CC(c2ccc(Cl)cc2)n2nc(NC(=O)C3CC3)nc2N1 (centres undefined)	–	–	–	–	–	–
COC(=O)c1ccc2c(=O)n(CCCCCC(=O)NCCc3ccc(S(N)(=O)=O)cc3)c(=O)[nH]c2c1	37.4	–	82.1	88.4	–	–
COCC(=O)N1CCCC(c2cncc(-c3cccc(OC)c3)n2)C1 (centres undefined)	–	–	–	–	–	–
COc1ccc(Cl)cc1-n1nnc(C(=O)N2CCc3ccccc3C2)c1C	–	–	–	83	–	·
COc1ccc(-c2noc(N3CCCC(C(=O)N(C)c4ccc(C)c(C)c4)C3)n2)cc1 (centres undefined)	–	–	–	–	–	–

Bioassay records deposited in PubChem BioAssay by Buhrlage Lab, Dana-Farber Cancer Institute and Novartis Institutes for BioMedical Research (Cambridge, Mass).
